This passage reports activity score (negative = inhibition of binding) results from PubChem BioAssay AID1832 (Broad Institute, 2009).

Structures are written as SMILES. Among all 300,000 compounds or so, about 1,100 (0.37%) were called active. Shown is part of a subset that was picked to be rich in actives. A number with no mark means an inactive call.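 How the source made its calls: active means inhibition past about -25% in most replicates, and total fluorescence under double the plate's negative control median (limit read from the data); inconclusive means replicates evenly split on the limit, or fluorescence at least double controls; inactive means too little inhibition in most replicates.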

Chain of Zinc finger protein mex-5 (Caenorhabditis elegans) (Q9XUB2 whole entry, looked up): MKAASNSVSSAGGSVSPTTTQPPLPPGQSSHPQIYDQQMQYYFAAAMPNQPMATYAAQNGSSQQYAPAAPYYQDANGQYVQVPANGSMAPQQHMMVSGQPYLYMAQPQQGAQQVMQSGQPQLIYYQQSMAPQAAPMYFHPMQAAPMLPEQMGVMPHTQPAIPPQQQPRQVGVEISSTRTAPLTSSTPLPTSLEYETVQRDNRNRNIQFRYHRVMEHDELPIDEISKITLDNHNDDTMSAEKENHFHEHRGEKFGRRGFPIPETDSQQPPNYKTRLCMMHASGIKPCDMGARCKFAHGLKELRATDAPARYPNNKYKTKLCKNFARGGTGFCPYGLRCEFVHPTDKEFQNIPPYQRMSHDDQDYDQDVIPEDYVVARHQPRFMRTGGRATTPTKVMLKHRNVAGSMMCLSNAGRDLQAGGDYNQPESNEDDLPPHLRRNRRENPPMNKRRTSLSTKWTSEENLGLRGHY

The assay concerns the target Zinc finger protein mex-5 (Caenorhabditis elegans) (UniProt Q9XUB2). Briefly: MEX-5 zinc finger RNA-binding disruptors – biochemical, C. elegans, fluorescence polarization, MLPCN library, primary screen (AID 1832).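 Further: 0% = DMSO and -100% = 5 µM competing unlabeled TCR2 RNA.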 Particulars: MEX-5/FITC-TCR2 RNA binding, at 10 µM, active compounds read low. (In general: Fluorescence polarisation rises when a labelled molecule tumbles more slowly, as on binding a larger partner.)
On to `COc1ccc(CCn2c(=N)c(C(=O)NCC3CCCO3)cc3c(=O)n4cccc(C)c4nc32)cc1OC` (centres undefined), for which the activity score (negative = inhibition of binding) was 1.85%.

Turning to `N#CC1=C(N)C(C#N)(C#N)[C@H](c2ccsc2)[C@H]2COCC=C12`, the activity score (negative = inhibition of binding) is -30.3% (active).

Consider `O=C(Nc1ccc(OC(F)(F)F)cc1)c1ccc2c(c1)no[n+]2[O-]`, for which the activity score (negative = inhibition of binding) is -2.46%.

Take `CC1(C)Cc2nc3sc4c(SCC(=O)NC(c5ccccc5)c5ccccc5)ncnc4c3cc2CO1`: the activity score (negative = inhibition of binding) is -0.0678%.

In the case of `COc1ccc(CCNS(=O)(=O)c2cc3c(cc2C)NC(=O)CO3)cc1OC`, the activity score (negative = inhibition of binding) was 0.926%.

For the molecule `Cc1cc(NS(=O)(=O)c2ccc(NC(=S)NC(=O)c3ccc(F)cc3Cl)cc2)no1`, the activity score (negative = inhibition of binding) is -0.765%.

In the case of `CCN(CC)CCOc1ccc2c(c1)C(=NNC(=O)c1ccccn1)c1cc(OCCN(CC)CC)ccc1-2`, the activity score (negative = inhibition of binding) was -21.9%.

On to `Cc1cc(NC(=O)CSc2nc(=O)cc(N)n2-c2ccc(F)cc2)no1`, for which the activity score (negative = inhibition of binding) was 3.29%.

As to `Cc1c(C=O)c2ccccc2n1CC(=O)O`, the activity score (negative = inhibition of binding) was -1.11%.

As to `O=C(Nc1ccccc1Cc1ccccc1)c1ccc2c(c1)SC1=NS(=O)(=O)CCN12`, the activity score (negative = inhibition of binding) was 1.1%.

Regarding `COc1ccc(CNc2nc3c(c(=O)[nH]c(=O)n3C)n2Cc2ccccc2)cc1`, the activity score (negative = inhibition of binding) is -0.659%.

With `O=C(C1=C(O)C(=O)N(Cc2ccccc2)C1c1ccco1)c1ccco1` (centres undefined), the activity score (negative = inhibition of binding) was 0.4%.

Regarding `COC(=O)CSc1nnc(NC(=O)CCc2ccccc2)s1`, the activity score (negative = inhibition of binding) was 0.825%.

In the case of `Cc1cccc(NC(=O)c2nc(S(=O)(=O)Cc3ccccc3)ncc2Cl)c1`, the activity score (negative = inhibition of binding) is 2.04%.

Consider `O=C(/C=C/c1ccc([N+](=O)[O-])o1)NNC(=O)c1ccc(F)cc1`, for which the activity score (negative = inhibition of binding) was -26.8% (active).

Regarding `COc1ccc(CC(=O)Nc2c(C(N)=O)oc3ccccc23)cc1`, the activity score (negative = inhibition of binding) was 0.725%.

`Cc1c(NC(=O)c2cccnc2)c(=O)n(-c2ccccc2)n1C`: the activity score (negative = inhibition of binding) was 0.492%.

Turning to `Cc1ccc(-n2cc(CN(C)Cc3nccn3C)c(-c3cccc(C)c3)n2)cc1`, the activity score (negative = inhibition of binding) is 1.9%.

In the case of `CC1=C(C(N)=O)C(c2ccc(F)cc2)n2nc(CCCO)nc2N1` (centres undefined), the activity score (negative = inhibition of binding) was -1.99%.

In the case of `CNC(=O)CN1C(=O)NC(c2ccccc2)(c2ccccc2)C1=O`, the activity score (negative = inhibition of binding) is 2.16%.

As to `CSc1nnc(SCc2nc3sc(C(=O)O)c(C)c3c(=O)[nH]2)s1`, the activity score (negative = inhibition of binding) is -39.1% (active).

For `Nc1nnn(CC(=O)N/N=C/c2ccccc2)n1`, the activity score (negative = inhibition of binding) was -0.796%.

For `N#C[C@]1(S(=O)(=O)c2ccccc2)C[C@@H]2ON=C(c3cccc(Br)c3)[C@@H]2C1`, the activity score (negative = inhibition of binding) is 1.51%.

Take `Oc1ccc(-c2onc3ccc(Cl)cc23)cc1`: the activity score (negative = inhibition of binding) is -1.78%.

Turning to `COc1ccc(CNC(=O)C(Cc2ccccc2)n2cccc2)cc1` (centres undefined), the activity score (negative = inhibition of binding) is 2.2%.

Regarding `Cc1cc(C(=O)Nc2c(C)n(C)n(-c3ccccc3)c2=O)cs1`, the activity score (negative = inhibition of binding) is 2.16%.

As for `Cc1ccnc(N2C(=O)c3ccc([N+](=O)[O-])cc3C2=O)c1`, the activity score (negative = inhibition of binding) was 0.424%.

Regarding `COc1ccc(CNC(=O)COc2cccnc2[N+](=O)[O-])cc1`, the activity score (negative = inhibition of binding) is 0.235%.

On to `Cc1ccc2c(c1)C(c1ccccc1)N(C(=O)c1ccc(F)cc1)CC(=O)N2` (centres undefined), for which the activity score (negative = inhibition of binding) is -0.463%.

Take `Cc1nn(C(C)C(=O)NCCC2=CCCCC2)c(=O)c2nn(-c3ccccc3)c(C)c12` (centres undefined): the activity score (negative = inhibition of binding) is -2.35%.

Consider `COc1ccc(-c2onc3ccc(C(C)=O)cc23)cc1`, for which the activity score (negative = inhibition of binding) is -69.7% (active).

Consider `CC(Cc1ccccc1)C(=O)N(C)Cc1ccccc1` (centres undefined), for which the activity score (negative = inhibition of binding) was 2.02%.

On to `CCCCn1c(=O)c(C(C)=O)c(O)c2ccccc21`, for which the activity score (negative = inhibition of binding) was 0.942%.

In the case of `O=C1Cc2ccccc2Sc2ccc(Cl)cc21`, the activity score (negative = inhibition of binding) is -1.6%.

Take `CCOC(=O)c1sc2nc(CSc3ccccc3)[nH]c(=O)c2c1C`: the activity score (negative = inhibition of binding) is 3.85%.

Turning to `ON=C1/C(=N\O)CC2(C/C1=N/O)OCCO2`, the activity score (negative = inhibition of binding) is -31.5% (active).

For the molecule `COc1cccc(OCC(=O)NNC(=O)c2cnccn2)c1`, the activity score (negative = inhibition of binding) was -22.4%.

Take `Cc1cc(C)c(/C=C2\C(=O)Nc3ccccc32)[nH]1`: the activity score (negative = inhibition of binding) is -49.3% (active).

In the case of `Cc1[nH]c2ccccc2c1/C=N\NC(=O)Cn1nnc(-c2ccccc2)n1`, the activity score (negative = inhibition of binding) is 0.39%.

`CCN1C(=O)c2cccc3c(N)ccc1c23`: the activity score (negative = inhibition of binding) was 1.15%.

Turning to `CNC(=O)/C(C#N)=C/c1c(F)cccc1Cl`, the activity score (negative = inhibition of binding) was 0.288%.

On to `COc1cc(S(=O)(=O)N2CCN=C2c2ccccc2)ccc1Cl`, for which the activity score (negative = inhibition of binding) is 3.19%.

Regarding `O=C(CN1C(=O)c2cccnc2Oc2ccc(Cl)cc21)Nc1ccc(F)cc1`, the activity score (negative = inhibition of binding) was -1.82%.

`CCCN1CC=C2C(C#N)=C(N)C(C#N)(C#N)C(c3cc(OC)ccc3OC)C2C1` (centres undefined): the activity score (negative = inhibition of binding) is -27.2% (active).

Turning to `O=C(CNC(=O)Cc1ccccc1)N=Nc1c(O)[nH]c2ccc(Br)cc12`, the activity score (negative = inhibition of binding) was 0.589%.

In the case of `COc1ccccc1Oc1nc(-c2cccnc2)nc2ccccc12`, the activity score (negative = inhibition of binding) is 3.68%.

On to `COc1ccc(OC)c(-n2cc3c(=O)n(C)c(=O)n(C)c3c2)c1`, for which the activity score (negative = inhibition of binding) was -2.26%.

As for `COc1ccc(-c2cc(=O)c3c(O)cc(O[C@@H]4O[C@H](CO[C@@H]5O[C@@H](C)[C@H](O)[C@@H](O)[C@H]5O)[C@@H](O)[C@H](O)[C@H]4O)cc3o2)cc1O`, the activity score (negative = inhibition of binding) was 0.902%.

Regarding `CC(C)C[C@H](NC(=O)N1CC(=O)Nc2ccccc21)C(=O)N[C@H](Cc1ccccc1)C(=O)O`, the activity score (negative = inhibition of binding) was 2.99%.

In the case of `Cc1ccc(Cl)cc1-c1ccc(/C=N/n2cnnc2)o1`, the activity score (negative = inhibition of binding) is 0.0863%.

For the molecule `Oc1[nH]c2ccc(Br)cc2c1N=Nc1nn[nH]n1`, the activity score (negative = inhibition of binding) is -74.2% (active).

Turning to `O=C(N/N=C/c1ccc([N+](=O)[O-])o1)c1cn(-c2ccccc2)nc1-c1ccc(F)cc1`, the activity score (negative = inhibition of binding) was -3.11%.

With `C=CCOc1ccccc1NC(=O)CN1C(=O)CNC1=O`, the activity score (negative = inhibition of binding) is 1.49%.

For `O=C(NCc1nnc(SCC(=O)N2CCC(Cc3ccccc3)CC2)o1)c1ccco1`, the activity score (negative = inhibition of binding) is -1.62%.

As for `COc1ccc(/C=C/C(=O)c2ccc(NS(=O)(=O)c3ccc(C)cc3)cc2)cc1O`, the activity score (negative = inhibition of binding) was -0.65%.

Consider `Cc1cccn2c(=O)c3cc(C(=O)NCCN4CCOCC4)c(=N)n(Cc4cccnc4)c3nc12`, for which the activity score (negative = inhibition of binding) is -41.6% (active).

On to `CCCc1nnc(NC(=O)CCC(=O)N2CCN(S(=O)(=O)c3ccc(OC)cc3)CC2)s1`, for which the activity score (negative = inhibition of binding) was 2.03%.

As for `CSc1ncc(C(=O)NCCCc2ccccc2)c(C)n1`, the activity score (negative = inhibition of binding) was -2.7%.

Turning to `COC(=O)c1ccc(NC(=S)Nc2cccc(C)n2)cc1`, the activity score (negative = inhibition of binding) is -0.058%.

Consider `COc1ccc(C(=O)NNC(=O)c2cnccn2)cc1[N+](=O)[O-]`, for which the activity score (negative = inhibition of binding) is -64.4% (active).

`COc1cc2c(cc1/C=C1/NC(=O)N(c3ccccc3)C1=O)OCO2`: the activity score (negative = inhibition of binding) was -27% (active).

As to `COc1ccc(/C=C2/C(=O)N(c3ccccc3)N=C2C)c(OC)c1`, the activity score (negative = inhibition of binding) is 1.89%.

With `O=C(c1ccc(F)cc1)n1c(=S)nc2ccccn21`, the activity score (negative = inhibition of binding) is 0.662%.

On to `COCC(=O)N=Nc1c(O)[nH]c2ccccc12`, for which the activity score (negative = inhibition of binding) is -1.5%.

With `COc1ccc(/C=C2\SC(=S)N(CCC(=O)Nc3ccccn3)C2=O)cc1OC`, the activity score (negative = inhibition of binding) was -2.36%.

Turning to `CN1c2ccc(C=O)c3c(C=O)ccc(c23)N(C)C1(C)C`, the activity score (negative = inhibition of binding) was -35.3% (active).

As to `Cc1ccc(/C=C/C(=O)Nc2ccc([N+](=O)[O-])c(NC(=O)/C=C/c3ccc(C)o3)c2)o1`, the activity score (negative = inhibition of binding) was 1.59%.

Consider `CCOC(=O)NC(=O)C(=CNc1cccc(OC)c1)C(=O)NC(=O)OCC`, for which the activity score (negative = inhibition of binding) is -0.689%.

As for `Cc1cc(=O)oc2cc(NC(=O)C3CC(=O)N(Cc4ccccc4)C3)ccc12` (centres undefined), the activity score (negative = inhibition of binding) is -4.23%.
